Assay outcomes deposited in PubChem BioAssay by several laboratories.
An excerpt weighted towards active compounds, which were near 2.7% of everything screened.
ANO1 activ = TMEM16A chloride channel activators or potentiators, primary screen, cell-based, HTS; HEK293 TMEM16A/YFP-H148Q/I152L, iodide quench fluorescence; active compounds read low; B-score at 10 µM; 340,000 compounds, 0.3% hits; AID 623877, 2012;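 active = fluorescence-ratio B-score plate-corrected deviation score at least 3 library SD below zero, with starting fluorescence score within 5 deviations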;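 note: channel opened by trigger with iodide after compound preincubation; score built on the fluorescence ratio of max minus min over baseline; more negative score means more quench and so TMEM16A activation or potentiation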
PP5 primary = PP5 phosphatase inhibitors, primary screen, biochemical, fluorescence; Serine/threonine-protein phosphatase 5 (Homo sapiens), P53041; purified PP5c, OMFP substrate fluorescence; inhibition, % at 6.7 µM; 320,000 compounds, 0.18% hits; AID 1987, 2009;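 active = inhibition above the campaign's mean inhibition across all tested compounds plus 3 SD, cut at about 9.5% in these data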;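 note: 0% = DMSO only and 100% = 100 µM cantharidin control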
Target sequence (P53041 whole entry, looked up): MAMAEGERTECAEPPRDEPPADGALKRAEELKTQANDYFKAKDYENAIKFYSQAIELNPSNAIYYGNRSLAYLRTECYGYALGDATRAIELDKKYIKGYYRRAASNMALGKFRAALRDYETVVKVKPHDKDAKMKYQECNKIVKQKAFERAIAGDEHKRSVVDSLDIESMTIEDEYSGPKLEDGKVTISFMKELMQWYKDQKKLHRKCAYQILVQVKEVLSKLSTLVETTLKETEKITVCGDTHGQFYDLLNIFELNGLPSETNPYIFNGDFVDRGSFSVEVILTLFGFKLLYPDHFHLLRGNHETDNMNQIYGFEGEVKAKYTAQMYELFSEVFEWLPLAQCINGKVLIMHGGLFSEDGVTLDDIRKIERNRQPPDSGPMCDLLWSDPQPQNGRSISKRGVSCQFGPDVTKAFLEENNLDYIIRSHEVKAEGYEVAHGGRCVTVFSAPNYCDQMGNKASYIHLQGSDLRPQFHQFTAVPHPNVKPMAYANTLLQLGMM
DNA FID counter = compounds displacing fluorescent DNA intercalator, primary screen, artefact control for HCV NS3 helicase inhibitor project, biochemical, FID fluorescence | 290,000 compounds, 0.17% hits | inhibition, % at 7.9 µM | DNA fluorescent intercalator displacement | AID 1845, 2009; in the data active = inhibition above about 37%;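 note: 0% = vehicle and 100% = reference compound; higher means more ethidium bromide displaced from hairpin DNA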
TMEM16A inh = TMEM16A chloride channel inhibitors, primary screen, cell-based, HTS; AID 588511, 2011; HEK293 TMEM16A/YFP iodide influx fluorescence, ionomycin; normalized B-score (activity score, 25-100; higher = stronger inhibition) at 10 µM; Anoctamin-1 (Mus musculus), Q8BHY3; 310,000 compounds, 1.2% hits;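 active = ratio plate-corrected score three or more library SD toward inhibition, starting fluorescence score within five deviations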;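 note: score derived from kinetic fluorescence span divided by baseline fluorescence per well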
PP1 counter = PP1-alpha phosphatase inhibitors, primary screen, counter-screen for PP5 inhibitor project, biochemical, fluorescence, OMFP substrate, single point; Serine/threonine-protein phosphatase PP1-alpha catalytic subunit (Homo sapiens), P62136; purified PP1alpha; inhibition, % at 6.7 µM; 320,000 compounds, 0.9% hits; AID 2235, 2010;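 active = inhibition above the mean inhibition of all tested compounds plus 3 SD, computed separately for each screening campaign, cut at about 15% in these data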
PREPL inhibitor = PREPL enzyme inhibitors, primary screen, biochemical, fluorescence polarization; Prolyl endopeptidase-like (Homo sapiens), Q4J6C6; recombinant PREPL, fluorescence polarization activity-based probe; inhibition, % at 5.96 µM; 320,000 compounds, 0.68% hits; AID 2751, 2010; in the data active = inhibition above about 43%;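 note: 0% = enzyme with DMSO and 100% = wells lacking enzyme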
PP1 confirm = PP1 phosphatase inhibitors, confirmation, biochemical, fluorescence, OMFP substrate, triplicate | shares compounds with PP1 counter | purified PP1alpha | inhibition, % at 6.7 µM | 1,900 compounds, 52% hits | AID 2358, 2010;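 active = mean PP1 inhibition above a set limit taken from the earlier primary screen, cut at about 15% in these data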
PP5 counter = PP5 phosphatase inhibition by PP1 hits, confirmation, counter-screen for PP1 inhibitor project, biochemical, fluorescence, triplicate; shares compounds with PP1 counter; purified PP5c, OMFP fluorescence; inhibition, % at 6.7 µM; 1,900 compounds, 4% hits; AID 2360, 2010;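 active = mean PP5 inhibition over triplicate wells above about 9.5% taken from the earlier PP1 screen, limit read from the data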
* hit, by the source's call; i = inactive; / = not tested or not shown.

SMILES | ANO1 activ | PP5 primary | DNA FID counter | TMEM16A inh | PP1 counter | PREPL inhibitor | PP1 confirm | PP5 counter
Cn1c(CN2CCN(S(C)(=O)=O)CC2)nc2cc([N+](=O)[O-])ccc21 | i | -2 | -5 | i | -3 | 13 | / | /
Cc1ccc(S(=O)(=O)N2CCOCC2)cc1NC(=O)COC(=O)c1ccc(Br)cc1 | i | / | / | / | / | 31 | / | /
O=S(=O)(Nc1ccc2cn[nH]c2c1)c1ccc(Cl)cc1 | i | 1 | 2 | i | -2 | -1 | / | /
O=C(N/N=C/c1ccc(O)c2ncccc12)c1cccc(Br)c1 | i | -1 | -10 | i | 21* | 7 | 18* | 1
CCCCCCSc1cccc(-c2nc3cc(C)ccn3c2NC2CCCCC2)c1 | i | 4 | / | i | 19* | 12 | 4 | 0
Cc1ccc(C(C)C)c(OCc2nn(CC(=O)c3ccc(Cl)cc3)c3[n+]2CCCCC3)c1 | i | 3 | 25 | i | 23* | 21 | -18 | -1
CCOc1cc(/C=N\NC(=O)c2ccc(NC(=O)CC)cc2)ccc1OC(=O)c1ccccc1 | i | 0 | 0 | i | 2 | 4 | / | /
CN(C)C(=O)COc1ccc(S(=O)(=O)c2ccc(OCC(=O)N(C)C)cc2)cc1 | i | 0 | -9 | i | 1 | -3 | / | /
O=c1c2ccccc2sc2c(CO)ccc(NCCN3CCCCC3)c12 | i | / | / | / | / | / | / | /
CCOc1ccc(CCNC(=O)CN2C(=O)NC3(CCCCCC3)C2=O)cc1OCC | i | 0 | / | / | -2 | 10 | / | /
COc1ccc(S(=O)(=O)Nc2ccc(F)cc2)cc1N(C)S(=O)(=O)c1ccc(Cl)cc1 | i | 3 | -7 | i | 3 | -2 | / | /
CCC(=O)Nc1ccc(C(=O)COC(=O)c2nc3nccc(C)n3n2)cc1 | i | 2 | / | / | 20* | 4 | 8 | 0
CCOC(=O)c1cnc(-n2nc(C)cc2C)nc1NNc1ncc(-c2ccccc2)cn1 | / | 3 | -2 | i | 23* | 16 | 22* | -2
CCC(C)(C)c1ccc(OCCCC[n+]2ccc(C)cc2)c(C(C)(C)CC)c1 | / | 2 | 46* | 100* | 21* | 30 | -6 | 0
O=C1OC(c2ccccc2)(c2ccc(O)cc2)c2ccccc21 (stereo not drawn) | i | / | / | / | / | / | / | /
C#CCOCCOCCOCCNc1nc(N2CCN(C(=O)[C@H]([C@@H](C)CC)n3cc([C@@H](N)CC(C)C)nn3)CC2)nc(N2CCN(C(=O)[C@H](Cc3cc4ccccc4[nH]3)n3cc([C@@H](N)Cc4ccc(O)cc4)nn3)CC2)n1 | / | 7 | 44* | i | 25* | 43 | -15 | 6
CCOC(=O)C1=C(C(=O)OCC)c2ccc(OC)c(OC)c2C1 | i | / | / | / | / | / | / | /
COc1cccc(/C=N/Nc2cc(N3CCOCC3)ncn2)c1O | i | 4 | -11 | i | 25* | 17 | 20* | -5
CCn1c(=O)c(C(=O)NNC(=O)c2ccccc2Br)c(O)c2ccccc21 | i | -1 | -24 | i | 22* | 1 | 12 | -4
COc1ccc(C(=O)/C(C#N)=N/Nc2ccccc2[N+](=O)[O-])cc1 | i | 2 | 9 | i | -1 | 5 | / | /
COc1cnc(-c2ccccn2)nc1Sc1ccc(Cl)cc1 | i | 2 | -5 | i | 35* | 32 | 46* | 1
C[n+]1cccc(C(=O)Nc2ccccc2)c1 | i | 0 | -2 | i | -1 | 2 | / | /
O=C(Cc1ccc(Cl)cc1)NN1C(=O)c2ccccc2C1=O | i | -1 | -8 | i | 0 | -7 | / | /
COc1ccc(COC(=O)CN2C(=O)NC3(CCCC3)C2=O)cc1F | i | 0 | / | i | 34* | 6 | -3 | -3
CCOc1ccc(C(=O)N/N=C/c2c(C)[nH]c(=O)[nH]c2=O)cc1 | / | 2 | -5 | i | -9 | 6 | / | /
SMILES | ANO1 activ | PP5 primary | DNA FID counter | TMEM16A inh | PP1 counter | PREPL inhibitor | PP1 confirm | PP5 counter
CC(=O)N1CCN(Cc2nc3cc(NC(=O)Nc4ccccc4)ccc3n2C)CC1 | i | -5 | -15 | i | 1 | 7 | / | /
Cn1cc(C(=O)N/N=C/c2c(O)ccc3ccccc23)ccc1=O | i | -1 | -6 | i | 27* | 20 | 29* | -3
COc1ccc(C(=O)Nc2ccc(Cl)c(S(=O)(=O)N3CCOCC3)c2)cc1 | i | / | / | / | / | 11 | / | /
O=C(Nc1nc(-c2ccccn2)cs1)c1ccc2c(c1)OCCO2 | i | 4 | -15 | i | 39* | -5 | 43* | -3
COCCn1c(=O)[nH]c(=O)c2c1nc(-c1ccc(-c3ccc(Cl)cc3[N+](=O)[O-])o1)n2Cc1ccccc1 | i | 5 | -25 | i | 18* | 33 | 38* | 6
NC(=O)c1nc(-c2ccccc2)c(-c2ccccc2)[nH]c1=O | i | 0 | / | i | 20* | 5 | 16* | -4
CC1=NN(C(=O)c2ccc(Cn3ccc([N+](=O)[O-])n3)cc2)C(O)(C(F)(F)F)C1 (stereo not drawn) | i | -1 | -5 | i | -1 | -3 | / | /
CCn1c(SCC(=O)Nc2cc(C)on2)nc2sc3c(c2c1=O)CCCC3 | i | 5 | -3 | i | 23* | -2 | 28* | -2
C#CCOCCOCCOCCNc1nc(N2CCN(C(=O)CCCCCCCCCCNC(=O)[C@H](CCCCN)n3cc(C[C@@H](C)CC)nn3)CC2)nc(N2CCN(C(=O)CCCCCCCCCCNC(=O)[C@@H]([C@H](C)O)n3cc(C)nn3)CC2)n1 | -18* | 5 | / | i | 61* | 35 | 47* | 4
COc1ccccc1/C=[N+](\[O-])C1SC(=S)N(C)C1(C)C (stereo not drawn) | i | 1 | -1 | i | -3 | -1 | / | /
O=C(NNC(=S)NC(=O)c1ccccc1)c1cccc([N+](=O)[O-])c1 | i | 0 | -7 | i | 1 | -1 | / | /
Cc1ccccc1C(=O)N1CCc2cc(-c3nc(NC(=O)Cc4ccc5c(c4)OCO5)sc3C)ccc21 | i | 4 | -14 | i | 19* | 6 | 19* | 3
CCOC(=O)c1ccc(NC(=O)COc2ccc(-n3cnnn3)cc2)cc1 | i | 1 | -9 | i | 20* | 8 | 5 | -6
Cc1nc2ccccc2n1CC(=O)NN | i | 1 | -7 | i | -5 | 6 | / | /
Cc1ccc(C)c(CSc2ccc3nnc(-c4ccccn4)n3n2)c1 | i | 0 | -30 | i | 22* | 20 | 13 | -4
